# Records with an inconclusive call do not appear. Calls of active or inactive are those of the source. The call rests on the fitted dose curve; in most records, active means well fitted cell-killing curve with a large enough effect; inconclusive means small, poorly fitted or top-dose-only effect, or effect the other way; inactive means no such curve, though single readings can be large or run the other way.
# Test: Quantitative High-Throughput drug screen in 47 multiple myeloma cell lines against the NCATS MIPE library collection: FR4_PLB cell viability assay (AID 1918924; further: nearly all actives have a fitted effect of over 35% in size)
# Conditions: FR4_PLB myeloma cells viability, CellTiter-Glo ATP, 48 h; series mostly up to 45.8 µM; viability (% of DMSO control): at the top concentration
# Summary of the method: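 Luminescent ATP measurement with CellTiter-Glo gives viability, scaled between DMSO-only wells (100%) and media-only wells (0%). Cells, 500 per well, faced library compounds for 48 hours at 37C.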
# Potency means the concentration at half of the fitted maximal effect.
Structure (SMILES),viability (% of DMSO control),Potency
Clc1ccc(-c2nc3sccn3c2C=NOCc2ccc(Cl)c(Cl)c2)cc1,93% (inactive),
O=C1NC(=O)C(=Cc2ccc(-c3ccc(F)cc3)o2)S1,116% (inactive),
COc1ccc2c3c1OC1C[C@@H](O)C=C[C@@]31CCN(C)C2 (some centres undefined),107% (inactive),
Cn1cc(C=C2C(=O)Nc3cccnc32)c2ccccc21,107% (inactive),
CC[C@]1(O)C[C@@H]2CN(CCc3c([nH]c4ccccc34)[C@@](C(=O)OC)(c3cc4c(cc3OC)N(C=O)[C@@H]3C45CCN4CC=C[C@](CC)([C@H]45)[C@@H](OC(C)=O)[C@]3(O)C(=O)OC)C2)C1 (some centres undefined),,20.9 µM (active)
NC(=O)NN=Cc1ccc([N+](=O)[O-])o1,88% (inactive),
Nc1nc(F)nc2c1ncn2[C@@H]1O[C@H](COP(=O)(O)O)[C@@H](O)[C@H]1O,,1.87 µM (active)
CC1(C)Cc2c(sc(NC(=S)NC(=O)c3ccccc3)c2C(=O)O)CO1,103% (inactive),
O=c1ccn([C@@H]2O[C@H](CO)[C@H](O)[C@H]2O)c(=O)[nH]1,106% (inactive),
